# Reference: article PMC7862700, “An all-to-all approach to the identification of sequence-specific readers for epigenetic DNA modifications on cytosine”
# Assays:
# Experiment in all cases: DAPPL (digital affinity profiling via proximity ligation, sequencing); 10 mM Tris-HCl pH 7.5, 50 mM NaCl, 1 mM DTT, 4% glycerol, room temperature, 30 min; GST-TFs on glutathione beads, 16-mer random dsDNA library, 0.1% formaldehyde crosslink after washing; high values mean tight binding
# FEV = molecular target: T1, FEV (Homo sapiens, UniProt Q99581 1-238); settings: protein: recombinant; tags: N-terminal GST; dsDNA, one strand shown
# T1 sequence: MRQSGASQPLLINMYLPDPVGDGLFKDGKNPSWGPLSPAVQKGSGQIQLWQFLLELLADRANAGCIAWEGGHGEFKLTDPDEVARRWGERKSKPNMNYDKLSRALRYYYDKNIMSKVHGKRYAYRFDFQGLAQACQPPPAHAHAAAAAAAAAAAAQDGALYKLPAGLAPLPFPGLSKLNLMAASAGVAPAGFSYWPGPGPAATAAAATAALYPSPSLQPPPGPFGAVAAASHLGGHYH
# Summary of the method: (§1)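 Binding signal is given per hexamer as its read frequency for a factor divided by its frequency in the tag-only sample. GST-fused human transcription factors were expressed in yeast, captured on glutathione beads, barcoded with DNA and pooled with that sample, then incubated with 200 nmole of a 16-mer random double-stranded DNA library in Tris/NaCl/DTT/glycerol buffer for 30 min at room temperature. The pools were then washed, crosslinked, proximity-ligated, amplified by PCR and sequenced on an Illumina NextSeq500.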
# ETV5 = ETV5 (Homo sapiens, UniProt P41161 1-510); settings: protein: recombinant; tags: N-terminal GST; dsDNA, one strand shown
# Chain of ETV5 (P41161 whole entry): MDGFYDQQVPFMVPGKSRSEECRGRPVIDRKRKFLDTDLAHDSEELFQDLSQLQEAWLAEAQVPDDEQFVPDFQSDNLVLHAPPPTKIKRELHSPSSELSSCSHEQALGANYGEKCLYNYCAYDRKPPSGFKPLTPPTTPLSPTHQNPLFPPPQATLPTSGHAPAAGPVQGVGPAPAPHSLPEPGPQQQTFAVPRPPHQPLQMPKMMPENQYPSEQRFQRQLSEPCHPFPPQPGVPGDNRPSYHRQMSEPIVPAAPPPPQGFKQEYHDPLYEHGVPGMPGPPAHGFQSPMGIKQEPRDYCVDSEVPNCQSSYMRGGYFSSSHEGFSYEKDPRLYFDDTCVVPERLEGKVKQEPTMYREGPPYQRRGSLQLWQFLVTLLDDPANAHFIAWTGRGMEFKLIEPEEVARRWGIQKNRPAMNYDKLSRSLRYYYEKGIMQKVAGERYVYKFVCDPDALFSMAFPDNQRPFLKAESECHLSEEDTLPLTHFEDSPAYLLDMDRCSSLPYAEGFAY
# Summary of the method: as §1
# HSF1 = HSF1 (Homo sapiens, UniProt Q00613 1-529); settings: protein: recombinant; tags: N-terminal GST; chain copies: 3; dsDNA, one strand shown
# Chain of HSF1 (Q00613 whole entry): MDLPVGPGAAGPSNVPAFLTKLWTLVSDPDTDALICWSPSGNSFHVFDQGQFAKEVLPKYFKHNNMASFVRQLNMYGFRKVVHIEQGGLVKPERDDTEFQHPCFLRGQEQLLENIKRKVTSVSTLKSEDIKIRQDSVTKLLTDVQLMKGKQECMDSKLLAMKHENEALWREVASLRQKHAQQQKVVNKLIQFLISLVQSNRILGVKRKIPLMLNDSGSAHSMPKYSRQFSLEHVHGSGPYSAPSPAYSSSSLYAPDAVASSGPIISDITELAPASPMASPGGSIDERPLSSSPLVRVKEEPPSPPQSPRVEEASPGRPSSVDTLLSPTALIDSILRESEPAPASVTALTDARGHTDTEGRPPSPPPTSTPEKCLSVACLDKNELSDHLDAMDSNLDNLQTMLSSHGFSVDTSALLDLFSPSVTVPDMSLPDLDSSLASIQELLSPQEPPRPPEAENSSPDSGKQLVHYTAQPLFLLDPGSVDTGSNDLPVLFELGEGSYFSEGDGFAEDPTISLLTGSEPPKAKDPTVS
# Summary of the method: as §1
# SPIC = molecular target: T2, SPIC (Homo sapiens, UniProt Q8N5J4 1-248); settings: protein: recombinant; tags: N-terminal GST; dsDNA, one strand shown
# T2 sequence: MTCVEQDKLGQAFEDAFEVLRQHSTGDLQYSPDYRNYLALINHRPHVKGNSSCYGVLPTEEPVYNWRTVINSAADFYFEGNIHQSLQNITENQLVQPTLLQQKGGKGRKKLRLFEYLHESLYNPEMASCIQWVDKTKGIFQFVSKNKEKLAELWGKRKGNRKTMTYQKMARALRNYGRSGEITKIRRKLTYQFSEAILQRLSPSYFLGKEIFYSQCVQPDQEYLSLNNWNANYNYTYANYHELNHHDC
# Summary of the method: as §1
# ELF4 = ELF4 (Homo sapiens, UniProt Q99607 1-663); settings: protein: recombinant; tags: N-terminal GST; dsDNA, one strand shown
# Chain of ELF4 (Q99607 whole entry): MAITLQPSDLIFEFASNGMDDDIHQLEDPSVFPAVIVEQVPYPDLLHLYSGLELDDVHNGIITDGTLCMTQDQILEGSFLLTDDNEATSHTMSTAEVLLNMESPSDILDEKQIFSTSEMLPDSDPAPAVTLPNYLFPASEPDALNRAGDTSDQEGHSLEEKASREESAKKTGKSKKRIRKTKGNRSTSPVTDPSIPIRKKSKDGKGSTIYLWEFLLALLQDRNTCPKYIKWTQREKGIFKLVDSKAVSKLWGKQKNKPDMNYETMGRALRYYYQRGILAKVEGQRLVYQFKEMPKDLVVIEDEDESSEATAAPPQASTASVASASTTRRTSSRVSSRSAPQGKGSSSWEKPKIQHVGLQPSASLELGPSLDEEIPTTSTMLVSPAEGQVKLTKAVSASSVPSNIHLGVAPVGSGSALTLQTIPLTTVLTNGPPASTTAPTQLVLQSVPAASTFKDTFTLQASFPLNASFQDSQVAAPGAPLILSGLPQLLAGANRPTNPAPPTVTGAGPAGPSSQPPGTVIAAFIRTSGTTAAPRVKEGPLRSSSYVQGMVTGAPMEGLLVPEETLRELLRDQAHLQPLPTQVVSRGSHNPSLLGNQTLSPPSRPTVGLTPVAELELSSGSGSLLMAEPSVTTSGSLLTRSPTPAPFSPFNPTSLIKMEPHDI
# Summary of the method: as §1
# ELK4 = molecular target: T3, ELK4 (Homo sapiens, UniProt P28324-2 1-405); settings: protein: recombinant; tags: N-terminal GST; dsDNA, one strand shown
# T3 sequence: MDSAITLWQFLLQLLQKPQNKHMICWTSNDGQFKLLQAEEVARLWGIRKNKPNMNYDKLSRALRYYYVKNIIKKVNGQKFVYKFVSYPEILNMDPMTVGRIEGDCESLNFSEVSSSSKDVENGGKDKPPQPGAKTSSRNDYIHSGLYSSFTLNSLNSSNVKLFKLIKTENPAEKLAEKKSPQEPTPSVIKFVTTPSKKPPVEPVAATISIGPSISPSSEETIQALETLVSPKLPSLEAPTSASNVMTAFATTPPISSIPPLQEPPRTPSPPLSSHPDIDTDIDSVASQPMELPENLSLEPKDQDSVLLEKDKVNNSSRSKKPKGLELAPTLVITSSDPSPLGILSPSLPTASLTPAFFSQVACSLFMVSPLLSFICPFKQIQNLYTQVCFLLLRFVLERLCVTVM
# Summary of the method: as §1
# ETV2 = molecular target: T4, ETV2 (Homo sapiens, UniProt O00321 1-342); settings: protein: recombinant; tags: N-terminal GST; dsDNA, one strand shown
# T4 sequence: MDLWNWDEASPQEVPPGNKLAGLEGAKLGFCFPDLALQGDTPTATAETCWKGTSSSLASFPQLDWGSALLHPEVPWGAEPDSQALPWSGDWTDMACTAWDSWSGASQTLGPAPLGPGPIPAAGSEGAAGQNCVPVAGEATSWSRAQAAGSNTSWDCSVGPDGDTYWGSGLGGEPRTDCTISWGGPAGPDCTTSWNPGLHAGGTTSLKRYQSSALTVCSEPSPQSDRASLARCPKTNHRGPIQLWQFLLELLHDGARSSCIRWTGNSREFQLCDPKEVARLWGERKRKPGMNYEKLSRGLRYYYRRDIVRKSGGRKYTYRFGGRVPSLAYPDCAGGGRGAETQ
# Summary of the method: as §1
# ELF3 = molecular target: T5, ELF3 (Homo sapiens, UniProt P78545 1-371); settings: protein: recombinant; tags: N-terminal GST; dsDNA, one strand shown
# T5 sequence: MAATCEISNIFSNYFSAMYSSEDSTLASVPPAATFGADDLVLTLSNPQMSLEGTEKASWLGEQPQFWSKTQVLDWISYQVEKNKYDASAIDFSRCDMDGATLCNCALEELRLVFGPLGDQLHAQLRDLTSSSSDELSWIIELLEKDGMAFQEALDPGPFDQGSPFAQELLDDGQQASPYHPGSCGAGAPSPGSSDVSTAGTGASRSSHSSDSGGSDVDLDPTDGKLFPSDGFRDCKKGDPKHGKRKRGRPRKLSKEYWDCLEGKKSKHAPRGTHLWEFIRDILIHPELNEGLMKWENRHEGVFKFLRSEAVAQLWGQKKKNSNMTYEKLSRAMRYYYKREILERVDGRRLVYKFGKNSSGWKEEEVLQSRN
# Summary of the method: as §1
# CRX = CRX (Homo sapiens, UniProt O43186 1-299); settings: protein: recombinant; tags: N-terminal GST; dsDNA, one strand shown
# Chain of CRX (O43186 whole entry): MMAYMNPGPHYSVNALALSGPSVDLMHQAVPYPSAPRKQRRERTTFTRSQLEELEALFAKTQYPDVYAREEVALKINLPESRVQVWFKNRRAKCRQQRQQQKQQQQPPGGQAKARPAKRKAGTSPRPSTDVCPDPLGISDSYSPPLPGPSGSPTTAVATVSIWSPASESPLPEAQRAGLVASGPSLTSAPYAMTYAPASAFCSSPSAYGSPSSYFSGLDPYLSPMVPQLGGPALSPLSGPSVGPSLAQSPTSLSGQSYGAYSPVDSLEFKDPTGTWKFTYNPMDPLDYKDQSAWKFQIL
# Summary of the method: as §1
# ETV1 = ETV1 (Homo sapiens, UniProt P50549 1-477); settings: protein: recombinant; tags: N-terminal GST; dsDNA, one strand shown
# Chain of ETV1 (P50549 whole entry): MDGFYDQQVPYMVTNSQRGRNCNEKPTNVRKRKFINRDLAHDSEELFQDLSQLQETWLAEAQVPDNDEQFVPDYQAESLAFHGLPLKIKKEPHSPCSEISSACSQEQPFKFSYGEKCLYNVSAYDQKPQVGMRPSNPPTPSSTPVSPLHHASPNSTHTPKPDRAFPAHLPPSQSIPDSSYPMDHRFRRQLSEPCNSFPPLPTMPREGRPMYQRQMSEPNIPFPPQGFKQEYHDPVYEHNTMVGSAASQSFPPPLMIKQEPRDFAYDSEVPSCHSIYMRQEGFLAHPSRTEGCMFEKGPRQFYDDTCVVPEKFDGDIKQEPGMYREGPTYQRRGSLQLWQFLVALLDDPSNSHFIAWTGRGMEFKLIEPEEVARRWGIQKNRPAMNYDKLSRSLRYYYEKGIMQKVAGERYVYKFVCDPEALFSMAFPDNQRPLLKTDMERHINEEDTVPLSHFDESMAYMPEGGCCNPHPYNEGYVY
# Summary of the method: as §1
# ERF = molecular target: T6, ERF (Homo sapiens, UniProt P50548 1-548); settings: protein: recombinant; tags: N-terminal GST; dsDNA, one strand shown
# T6 sequence: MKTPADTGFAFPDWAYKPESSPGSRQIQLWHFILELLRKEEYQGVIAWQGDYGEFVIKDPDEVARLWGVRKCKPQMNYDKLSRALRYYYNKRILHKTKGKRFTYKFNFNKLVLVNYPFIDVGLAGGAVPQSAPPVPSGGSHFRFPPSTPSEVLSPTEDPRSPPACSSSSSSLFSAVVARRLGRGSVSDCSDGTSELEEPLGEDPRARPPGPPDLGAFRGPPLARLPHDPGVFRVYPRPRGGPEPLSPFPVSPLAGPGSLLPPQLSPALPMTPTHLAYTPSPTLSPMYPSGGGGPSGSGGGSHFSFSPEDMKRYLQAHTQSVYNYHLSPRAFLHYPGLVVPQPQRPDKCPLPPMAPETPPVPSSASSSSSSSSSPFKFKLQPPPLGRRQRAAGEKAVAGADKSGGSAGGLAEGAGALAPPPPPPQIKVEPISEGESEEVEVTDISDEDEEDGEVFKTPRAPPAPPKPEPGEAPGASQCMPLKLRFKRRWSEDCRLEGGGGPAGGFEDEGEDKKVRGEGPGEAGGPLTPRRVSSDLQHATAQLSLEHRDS
# Summary of the method: as §1
# ETV3L = molecular target: T7, ETV3L (Homo sapiens, UniProt Q6ZN32 1-361); settings: protein: recombinant; tags: N-terminal GST; dsDNA, one strand shown
# T7 sequence: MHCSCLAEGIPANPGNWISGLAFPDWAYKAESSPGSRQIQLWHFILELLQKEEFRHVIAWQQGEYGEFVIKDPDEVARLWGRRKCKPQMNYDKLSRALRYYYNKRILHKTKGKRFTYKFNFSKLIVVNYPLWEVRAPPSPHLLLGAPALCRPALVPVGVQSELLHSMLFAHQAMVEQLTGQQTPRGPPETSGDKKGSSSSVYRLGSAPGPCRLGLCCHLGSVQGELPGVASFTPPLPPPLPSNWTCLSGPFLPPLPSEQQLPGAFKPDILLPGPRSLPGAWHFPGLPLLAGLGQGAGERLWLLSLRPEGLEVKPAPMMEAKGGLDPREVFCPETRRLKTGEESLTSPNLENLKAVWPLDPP
# Summary of the method: as §1
# ETS2 = molecular target: T8, ETS2 (Homo sapiens, UniProt P15036 1-469); settings: protein: recombinant; tags: N-terminal GST; dsDNA, one strand shown
# T8 sequence: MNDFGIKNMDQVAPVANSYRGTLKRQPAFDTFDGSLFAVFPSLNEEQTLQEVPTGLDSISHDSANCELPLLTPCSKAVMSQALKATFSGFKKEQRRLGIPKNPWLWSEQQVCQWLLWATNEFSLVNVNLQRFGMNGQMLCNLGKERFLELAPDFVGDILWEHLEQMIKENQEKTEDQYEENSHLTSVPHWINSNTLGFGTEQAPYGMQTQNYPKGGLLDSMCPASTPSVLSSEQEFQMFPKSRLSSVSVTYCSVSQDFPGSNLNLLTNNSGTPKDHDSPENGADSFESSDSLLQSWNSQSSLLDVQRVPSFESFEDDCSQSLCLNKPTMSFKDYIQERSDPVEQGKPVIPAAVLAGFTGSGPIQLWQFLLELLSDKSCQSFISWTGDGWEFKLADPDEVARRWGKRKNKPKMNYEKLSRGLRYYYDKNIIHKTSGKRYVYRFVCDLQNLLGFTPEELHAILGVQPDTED
# Summary of the method: as §1
# SPDEF = molecular target: T9, SPDEF (Homo sapiens, UniProt O95238 1-335); settings: protein: recombinant; tags: N-terminal GST; dsDNA, one strand shown
# T9 sequence: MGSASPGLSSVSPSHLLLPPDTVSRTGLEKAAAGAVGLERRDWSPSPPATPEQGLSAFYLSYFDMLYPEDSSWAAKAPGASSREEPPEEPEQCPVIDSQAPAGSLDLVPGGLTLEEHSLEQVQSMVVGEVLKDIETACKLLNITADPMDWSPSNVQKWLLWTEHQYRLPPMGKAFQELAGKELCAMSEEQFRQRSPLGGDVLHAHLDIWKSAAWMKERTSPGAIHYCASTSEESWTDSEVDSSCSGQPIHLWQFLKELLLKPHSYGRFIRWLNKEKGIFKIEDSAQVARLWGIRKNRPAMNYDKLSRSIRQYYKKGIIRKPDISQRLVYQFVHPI
# Summary of the method: as §1
# ETV7 = molecular target: T10, ETV7 (Homo sapiens, UniProt Q9Y603 1-341); settings: protein: recombinant; tags: N-terminal GST; dsDNA, one strand shown
# T10 sequence: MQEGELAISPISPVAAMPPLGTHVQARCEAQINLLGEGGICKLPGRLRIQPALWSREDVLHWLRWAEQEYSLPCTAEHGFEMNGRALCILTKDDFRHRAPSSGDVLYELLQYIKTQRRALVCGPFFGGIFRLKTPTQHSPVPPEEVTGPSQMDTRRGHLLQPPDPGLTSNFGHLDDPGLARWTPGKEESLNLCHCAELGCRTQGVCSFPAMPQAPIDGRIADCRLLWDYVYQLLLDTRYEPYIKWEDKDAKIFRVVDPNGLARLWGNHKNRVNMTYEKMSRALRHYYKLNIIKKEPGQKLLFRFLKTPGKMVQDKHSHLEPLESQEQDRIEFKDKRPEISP
# Summary of the method: as §1
# ELF5 = molecular target: T11, ELF5 (Homo sapiens, UniProt Q9UKW6-2 1-255); settings: protein: recombinant; tags: N-terminal GST; dsDNA, one strand shown
# T11 sequence: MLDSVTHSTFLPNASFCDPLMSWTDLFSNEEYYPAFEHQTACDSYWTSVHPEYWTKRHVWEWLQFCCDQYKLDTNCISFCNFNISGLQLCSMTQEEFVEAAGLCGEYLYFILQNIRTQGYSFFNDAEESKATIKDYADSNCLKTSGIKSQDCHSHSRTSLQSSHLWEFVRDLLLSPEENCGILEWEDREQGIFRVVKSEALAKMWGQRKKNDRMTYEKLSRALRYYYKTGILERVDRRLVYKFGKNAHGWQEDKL
# Summary of the method: as §1
# ETV3 = molecular target: T12, ETV3 (Homo sapiens, UniProt P41162-2 1-143); settings: protein: recombinant; tags: N-terminal GST; dsDNA, one strand shown
# T12 sequence: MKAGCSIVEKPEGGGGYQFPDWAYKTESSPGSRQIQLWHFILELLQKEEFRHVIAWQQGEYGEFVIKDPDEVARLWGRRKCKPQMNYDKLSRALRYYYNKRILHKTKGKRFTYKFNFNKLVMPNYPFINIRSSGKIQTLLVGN
# Summary of the method: as §1
# ETV6 = ETV6 (Homo sapiens, UniProt P41212 1-452); settings: protein: recombinant; tags: N-terminal GST; dsDNA, one strand shown
# Chain of ETV6 (P41212 whole entry): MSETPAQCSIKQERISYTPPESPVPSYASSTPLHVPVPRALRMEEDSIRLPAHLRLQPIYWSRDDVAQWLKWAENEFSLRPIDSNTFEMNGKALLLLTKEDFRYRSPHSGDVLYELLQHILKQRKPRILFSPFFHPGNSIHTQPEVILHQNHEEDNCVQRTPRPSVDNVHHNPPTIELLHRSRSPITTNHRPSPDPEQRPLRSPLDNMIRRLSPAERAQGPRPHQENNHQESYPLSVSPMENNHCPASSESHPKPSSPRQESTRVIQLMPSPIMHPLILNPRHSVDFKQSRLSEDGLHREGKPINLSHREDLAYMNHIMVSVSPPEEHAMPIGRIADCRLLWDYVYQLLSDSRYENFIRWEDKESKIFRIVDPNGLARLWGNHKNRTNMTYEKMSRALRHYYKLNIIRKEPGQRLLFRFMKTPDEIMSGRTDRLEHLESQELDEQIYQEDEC
# Summary of the method: as §1
sequence,measurement,setting,value
TTGTGC,binding signal,FEV,"1.18 fold enrichment (6-mer frequency, TF over GST control)"
same,binding signal,ETV5,"1.17 fold enrichment (6-mer frequency, TF over GST control)"
same,binding signal,HSF1,"1.07 fold enrichment (6-mer frequency, TF over GST control)"
same,binding signal,SPIC,"1.37 fold enrichment (6-mer frequency, TF over GST control)"
same,binding signal,ELF4,"1.13 fold enrichment (6-mer frequency, TF over GST control)"
same,binding signal,ELK4,"1.23 fold enrichment (6-mer frequency, TF over GST control)"
same,binding signal,ETV2,"1.23 fold enrichment (6-mer frequency, TF over GST control)"
same,binding signal,ELF3,"1.24 fold enrichment (6-mer frequency, TF over GST control)"
same,binding signal,CRX,"1.09 fold enrichment (6-mer frequency, TF over GST control)"
same,binding signal,ETV1,"1.09 fold enrichment (6-mer frequency, TF over GST control)"
same,binding signal,ERF,"1.31 fold enrichment (6-mer frequency, TF over GST control)"
same,binding signal,ETV3L,"1.12 fold enrichment (6-mer frequency, TF over GST control)"
same,binding signal,ETS2,"1.17 fold enrichment (6-mer frequency, TF over GST control)"
same,binding signal,SPDEF,"1.15 fold enrichment (6-mer frequency, TF over GST control)"
same,binding signal,ETV7,"1.08 fold enrichment (6-mer frequency, TF over GST control)"
same,binding signal,ELF5,"1.23 fold enrichment (6-mer frequency, TF over GST control)"
same,binding signal,ETV3,"1.15 fold enrichment (6-mer frequency, TF over GST control)"
same,binding signal,ETV6,"1.23 fold enrichment (6-mer frequency, TF over GST control)"
